Laboratory results reported in PubChem BioAssay (Tox21).
Records with an inconclusive call do not appear. A call without a number means that no potency is given here. Unmarked numbers belong to inactive results. Calls of active or inactive are those of the source. Unless noted, calls come from the whole dose curve; as a rule, active = well fitted curve in the direction sought with a large enough effect in the repeat runs; inconclusive = weak or mixed curves; inactive = no such curve, though single readings can be large; an effect the other way counts as inactive or inconclusive.

Assays:
[1] = qHTS assay to identify small molecule agonists of the vitamin D receptor (VDR) signaling pathway - cell viability counter screen (AID 743224); note: series mostly up to about 63 µM; nearly all actives have a fitted effect of over 50% in size
Method in brief: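 Cells: VDR-bla, 2,000/well, settled 4 h. Treatment: compounds in DMSO, 16 h, 37C/5% CO2. Readout: CellTiter-Glo luminescence after 30 min RT.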

[2] = qHTS assay to identify small molecule agonists of the NFkB signaling pathway (AID 1159509; active = well fitted curve in the direction sought with a large enough effect in the signal ratio in the repeat runs, not every such curve was filed as active; the % refers to the signal ratio; note: series mostly up to about 61 µM)
Method in brief: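 Pathway activation was measured in ME-180 cells stably expressing beta-lactamase under NF-kB response element control. Substrate cleavage was read as the 460/530 nm emission shift after 5 hr compound incubation.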

[3] = qHTS assay to identify small molecule agonists of the NFkB signaling pathway - cell viability counter screen (AID 1159515; calls by dose curve; note: series mostly up to about 61 µM; nearly all actives have a fitted effect of over 55% in size)
Method in brief: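 Cells are seeded (2,000 NFkB-bla ME-180 per well), rested overnight, and dosed with DMSO-dissolved compounds for 5 hr at 37 C. Viability is then read by CellTiter-Glo luminescence after 30 min at room temperature.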

[4] = qHTS assay to identify small molecule agonists of the endoplasmic reticulum stress response signaling pathway (AID 1159516; active = well fitted activation curve with a large enough effect in the signal ratio in the repeat runs, not every such curve was filed as active; the % refers to the signal ratio)
Method in brief: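 Cells are seeded at 1,500 per well and incubated overnight. Compounds in DMSO are added for 5 hr at 37 C, then beta-lactamase FRET substrate for 2 hr at room temperature, and fluorescence at 460 and 530 nm is measured.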

[5] = qHTS assay to identify small molecule agonists of the endoplasmic reticulum stress response signaling pathway - cell viability counter screen (AID 1159517; calls by dose curve;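 note: HeLa cells carrying an ER stress response element beta-lactamase reporter; series mostly up to about 61 µM; nearly all actives have a fitted effect of over 50% in size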)
Method in brief: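 In parallel with the ESRE reporter read, cytotoxicity was scored by CellTiter-Glo luminescence (30 min, room temperature) on HeLa ESRE-bla cells dosed for 5 hr.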

[6] = qHTS assay to identify small molecule antagonists of the retinoid-related orphan receptor gamma (ROR-gamma) signaling pathway - cell viability counter screen (AID 1159520); note: nearly all actives have a fitted effect of over 50% in size
Method in brief: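 Tet-on ROR gamma CHO cells were given compounds for 2 hr, then doxycycline hyclate at 1 uM final, and incubated 16 hr at 37 C. Viability was measured as ATP content by CellTiter-Glo luminescence.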

[7] = target: Nuclear receptor ROR-gamma (Homo sapiens) (UniProt P51449); assay: qHTS assay to identify small molecule antagonists of the retinoid-related orphan receptor gamma (ROR-gamma) signaling pathway (AID 1159521;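 note: CHO cells with doxycycline inducible ROR-gamma driving an RORE luciferase reporter; top concentration of the series differs between compounds; nearly all actives have a fitted effect of over 50% in size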)
Method in brief: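 Tet-on ROR-gamma CHO cells with ROR response element-luciferase reporter; compounds added 2 hr before 1 uM doxycycline induction, then 16 hr at 37 C. Antagonism scored as decreased ONE-Glo luminescence.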

[8] = qHTS assay to identify small molecule agonists of the AP-1 signaling pathway - cell viability counter screen (AID 1159525; calls by dose curve; note: nearly all actives have a fitted effect of over 55% in size)
Method in brief: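 Same-well cytotoxicity counter screen of the Tox21 10K library in ME-180 cells. The readout is ATP-dependent luminescence after 5 h compound treatment. Data are normalised to DMSO and tetra n-octyl ammonium bromide controls.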

[9] = qHTS assay to identify small molecule agonists of the AP-1 signaling pathway (AID 1159526; calls by dose curve)
[10] = target: Retinoic acid receptor RXR-alpha (Homo sapiens) (UniProt P19793); assay: qHTS assay to identify small molecule agonists of the RXR signaling pathway (AID 1159527; calls by dose curve; note: nearly all actives have a fitted effect of over 35% in size)
Method in brief: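 GeneBLAzer RXR-alpha-UAS-bla HEK 293T cells in 2% charcoal-stripped FBS medium were exposed to compounds for 16 hr at 37 C in agonist mode. Beta-lactamase reporter read as 460/530 nm FRET ratio after 2 hr substrate loading.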

[11] = qHTS assay to identify small molecule agonists of the RXR signaling pathway - cell viability counter screen (AID 1159529)
Method in brief: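 RXR-alpha-UAS-bla HEK 293T cells in medium with 2% charcoal-stripped FBS were pre-incubated 5 hr, then compound-treated 16 hr at 37 C. Viability was read by CellTiter-Glo luminescence in the same wells as the beta-lactamase assay, with tetraoctyl ammonium bromide as positive control.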

[12] = qHTS assay to identify small molecule antagonists of the retinoid acid receptor (RAR) signaling pathway - cell viability counter screen (AID 1159551); note: nearly all actives have a fitted effect of over 35% in size
Method in brief: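 Cells (C3RL4) are plated, incubated overnight, dosed with compound in DMSO, then given retinol at 1 uM final. After 6 h at 37 C, CellTiter-Glo is added and luminescence read following 30 min at room temperature.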

[13] = qHTS assay to identify small molecule antagonists of the retinoic acid receptor (RAR) signaling pathway (AID 1159552; note: nearly all actives have a fitted effect of over 50% in size)
Method in brief: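 Retinol signaling pathway inhibitors screened in C3RL4 RARE-luciferase reporter cells seeded overnight at 37 C, then compounds added with 1 uM (final) retinol as pathway substrate. After 6 hr at 37 C, luciferase luminescence read after 30 min at room temperature.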

[14] = qHTS assay to identify small molecule agonists of the retinoic acid receptor (RAR) signaling pathway (AID 1159553); note: potency is the fitted concentration of half-maximal effect
Method in brief: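 Seed C3RL4 reporter cells at 1,000 per well and incubate overnight at 37 C. Add compounds in DMSO, incubate 6 hr. Add luciferase reagent, wait 30 min at room temperature, read luminescence.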

[15] = qHTS assay to identify small molecule antagonists of the estrogen related receptor (ERR) signaling pathway from Tox21 library - cell viability counter screen (AID 1224834); note: nearly all actives have a fitted effect of over 30% in size
Method in brief: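 ERR cells, 2,000/well; 6 h settle at 37 C/5% CO2; pin-tool compound transfer in DMSO; 17.5 h at 37 C; CellTiter-Fluor, 30 min; fluorescence intensity.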

[16] = target: Luciferin 4-monooxygenase (Photinus pyralis) (UniProt P08659); assay: qHTS assay to identify small molecule inhibitors of firefly luciferase (AID 1224835); note: nearly all actives have a fitted effect of over 25% in size; note: potency is the fitted concentration of half-maximal effect
Method in brief: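 Biochemical qHTS: compounds run as interplate titrations against purified firefly enzyme, with D-luciferin and ATP each at its KM concentration. Light output recorded by CCD imaging.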

[17] = qHTS assay to identify small molecule antagonists of the constitutive androstane receptor (CAR) signaling pathway - cell viability counter screen (AID 1224837); note: series mostly up to about 92 µM; nearly all actives have a fitted effect of over 45% in size
Method in brief: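 Viability was measured with CellTiter-Fluor in a HepG2 line carrying stably transfected hCAR and a CYP2B6-2.2kb construct. Cells were exposed for 23 hr at 37 C to 15 compound concentrations with 50 nM CITCO as agonist.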

[18] = target: Nuclear receptor subfamily 1 group I member 3 (Homo sapiens) (UniProt Q14994); assay: qHTS assay to identify small molecule antagonists of the constitutive androstane receptor (CAR) signaling pathway (AID 1224838);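 note: HepG2 cells stably expressing hCAR with CYP2B6 luciferase reporter stimulated by CITCO; nearly all actives have a fitted effect of over 40% in size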
Method in brief: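 Antagonist mode used CITCO at a final 50 nM to activate CAR in human hepatoma HepG2 cells carrying stable hCAR and a 2.2 kb CYP2B6 promoter-luciferase construct. Compounds were tested at 15 concentrations over 24 h, with luminescence as the end point.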

[19] = qHTS assay to identify small molecule antagonists of the vitamin D receptor (VDR) signaling pathway - cell viability counter screen (AID 743225); note: nearly all actives have a fitted effect of over 50% in size
Method in brief: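 VDR-UAS-bla HEK 293T cells were plated and incubated 4 h at 37C, then dosed with compound plus 3 nM (final) 1-alpha,25-dihydroxyvitamin D3 for 16 h. After the 2 h beta-lactamase read, viability in the same wells was read as CellTiter-Glo luminescence after 30 min at room temperature.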

[20] = qHTS assay to identify small molecule agonists of the constitutive androstane receptor (CAR) signaling pathway - cell viability counter screen (AID 1224836); note: series mostly up to about 92 µM; nearly all actives have a fitted effect of over 45% in size
Method in brief: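 HepG2 cells stably carrying hCAR and a CYP2B6-2.2kb reporter; 15-concentration compounds plus PK11195 (final 0.75 uM), 23 hr at 37 C/5% CO2. Viability read by CellTiter-Fluor fluorescence.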

Nuclear receptor subfamily 1 group I member 3 (Homo sapiens), sequence (Q14994 whole entry, looked up): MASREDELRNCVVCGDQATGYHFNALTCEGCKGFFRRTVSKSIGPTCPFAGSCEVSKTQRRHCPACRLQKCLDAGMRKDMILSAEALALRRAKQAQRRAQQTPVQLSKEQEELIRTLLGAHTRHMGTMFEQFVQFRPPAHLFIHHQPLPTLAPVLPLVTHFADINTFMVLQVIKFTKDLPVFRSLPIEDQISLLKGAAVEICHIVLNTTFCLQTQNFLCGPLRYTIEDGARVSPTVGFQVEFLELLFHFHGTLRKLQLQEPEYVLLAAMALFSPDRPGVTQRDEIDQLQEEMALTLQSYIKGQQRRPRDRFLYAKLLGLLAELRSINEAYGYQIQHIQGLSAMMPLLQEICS
Luciferin 4-monooxygenase (Photinus pyralis), sequence (P08659 whole entry, looked up): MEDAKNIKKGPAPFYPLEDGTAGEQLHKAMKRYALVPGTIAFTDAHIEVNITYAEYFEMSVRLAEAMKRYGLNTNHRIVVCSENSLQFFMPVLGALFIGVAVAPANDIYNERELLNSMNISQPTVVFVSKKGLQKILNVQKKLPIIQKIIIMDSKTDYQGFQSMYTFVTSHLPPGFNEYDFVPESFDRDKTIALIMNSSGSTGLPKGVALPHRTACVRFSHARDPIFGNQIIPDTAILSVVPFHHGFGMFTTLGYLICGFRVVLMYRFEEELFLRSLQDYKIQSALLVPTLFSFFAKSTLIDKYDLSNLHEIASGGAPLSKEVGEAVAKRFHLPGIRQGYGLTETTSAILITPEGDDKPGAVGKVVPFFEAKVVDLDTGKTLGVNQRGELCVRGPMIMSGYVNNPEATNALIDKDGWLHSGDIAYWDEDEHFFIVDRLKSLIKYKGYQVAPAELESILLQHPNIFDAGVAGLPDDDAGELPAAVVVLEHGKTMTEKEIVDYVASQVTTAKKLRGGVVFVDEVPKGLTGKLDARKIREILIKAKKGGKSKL
Retinoic acid receptor RXR-alpha (Homo sapiens), sequence (P19793 whole entry, looked up): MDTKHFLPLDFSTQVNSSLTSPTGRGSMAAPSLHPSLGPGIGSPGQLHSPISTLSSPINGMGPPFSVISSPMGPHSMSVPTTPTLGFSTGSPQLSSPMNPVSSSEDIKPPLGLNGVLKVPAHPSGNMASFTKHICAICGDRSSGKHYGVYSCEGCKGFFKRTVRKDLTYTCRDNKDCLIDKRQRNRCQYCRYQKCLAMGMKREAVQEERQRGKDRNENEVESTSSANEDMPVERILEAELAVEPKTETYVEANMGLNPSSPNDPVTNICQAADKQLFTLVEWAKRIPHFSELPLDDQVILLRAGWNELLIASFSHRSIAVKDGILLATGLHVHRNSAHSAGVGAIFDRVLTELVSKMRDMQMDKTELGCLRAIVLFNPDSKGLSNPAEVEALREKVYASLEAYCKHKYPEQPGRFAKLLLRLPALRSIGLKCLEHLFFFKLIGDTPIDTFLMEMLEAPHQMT

SMILES	outcome [1]	outcome [2]	outcome [3]	outcome [4]	outcome [5]	outcome [6]	outcome [7]	outcome [8]	outcome [9]	Potency [10]	outcome [11]	outcome [12]	outcome [13]	Potency [14]	outcome [15]	Potency [16]	outcome [17]	Potency [18]	outcome [19]	outcome [20]
CC(Oc1cc(Cl)ccc1Cl)C(=O)O (stereo unspecified)	inactive	inactive	inactive	inactive	inactive	inactive	inactive	inactive	inactive	inactive	inactive	inactive	inactive	inactive	inactive	inactive	inactive	inactive	–	–
Cc1ccccc1C(N)=O	inactive	inactive	inactive	inactive	inactive	inactive	inactive	inactive	inactive	inactive	inactive	inactive	inactive	inactive	inactive	inactive	–	inactive	inactive	inactive
CO/N=C(/C(=O)N[C@@H]1C(=O)N2C(C(=O)[O-])=C(C[n+]3ccn4ncccc43)CS[C@H]12)c1nsc(N)n1	inactive	inactive	inactive	inactive	inactive	inactive	inactive	inactive	inactive	inactive	inactive	inactive	inactive	inactive	inactive	inactive	–	inactive	inactive	inactive
Cc1cc(-c2ccccc2)nnc1NCCN1CCOCC1	inactive	inactive	inactive	inactive	inactive	inactive	inactive	inactive	inactive	inactive	inactive	inactive	inactive	inactive	inactive	inactive	–	inactive	inactive	inactive
CC/C(C)=N\O[Si](C)(O/N=C(\C)CC)O/N=C(\C)CC	inactive	inactive	inactive	inactive	inactive	inactive	inactive	inactive	inactive	inactive	inactive	inactive	inactive	inactive	inactive	inactive	inactive	inactive	inactive	–
N#Cc1ccccc1O	inactive	inactive	inactive	inactive	inactive	inactive	inactive	inactive	inactive	inactive	inactive	inactive	inactive	inactive	inactive	inactive	inactive	inactive	–	–
CC(C)NC(=O)c1ccc(C=O)cc1	inactive	inactive	inactive	inactive	inactive	inactive	inactive	inactive	inactive	inactive	inactive	inactive	inactive	26.6 µM (active)	inactive	17.4 µM (active)	–	inactive	inactive	inactive
